Records with an inconclusive call do not appear. Unmarked numbers belong to inactive results. The source made the active and inactive calls. Calls follow the shape of the dose curve; as a rule, active = well fitted curve in the direction sought with a large enough effect; inconclusive = small, poorly fitted or top-dose-only effect, or another doubt; inactive = no such curve, though single readings can be large; an effect the other way counts as inactive or inconclusive.

Assay [1] can be described thus: Viability qHTS for spleen associated tyrosine kinase inhibitor (SYKi) naive MV4-11 cells (AID 1963823). Also: nearly all actives have a fitted effect of over 40% in size. Also: potency is read from the fitted curve at half-maximal effect. The settings on record: MV4-11 AML viability, CellTiter-Glo luminescence, 72 h; series mostly up to 45 µM. The gist of the method: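 In this viability screen, compounds acted on SYK inhibitor naive MV4-11 cells for three days (72 hr, 37 C). Remaining viable cells were measured by CellTiter-Glo luminescence following a 10 min room-temperature development.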
For orientation: In qHTS, concentration-response curves come from the screen itself.

A short description of assay [2]: Cellular viability qHTS for adrenocortical cancer (ACC) cell line SW-13 (AID 1963989). Also: nearly all actives have a fitted effect of over 65% in size. Also: potency is read from the fitted curve at half-maximal effect.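 As to activity (max response): cells grown in serum-free medium with ITS supplement; % is scaled to controls: 0 for no effect and ±100 for the full control effect.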 The settings on record: SW-13 ACC cells viability, CellTiter-Glo, 48 h; activity (max response): active compounds read low. An outline of the steps:
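Viability was read as CellTiter-Glo luminescence after 48 h compound treatment (up to 46 uM final) of SW-13 cells grown serum-free; titration curves were fit with a four-parameter logistic model to give IC50 and efficacy.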

Assay [3] in a line: Cellular viability qHTS for adrenocortical cancer (ACC) cell line NCI-H295R (AID 1963990). Also: nearly all actives have a fitted effect of over 60% in size. Also: potency is read from the fitted curve at half-maximal effect. Particulars: CellTiter-Glo ATP luminescence, 48 h; series mostly up to 46.1 µM. An outline of the steps: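 CellTiter-Glo ATP luminescence, read 48 h after compound addition, measured viability of NCI-H295R adrenocortical cells grown serum-free with ITS. Final concentrations spanned up to 46 uM. Data normalized to DMSO and doxorubicin, fitted for IC50 and maximal response.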

Assay [4] is described as follows: Viability qHTS for spleen associated tyrosine kinase inhibitor (SYKi) drug resistant MV4-11 cells (AID 1963824). Also: nearly all actives have a fitted effect of over 35% in size. Also: potency is read from the fitted curve at half-maximal effect. Particulars: SYKi-resistant MV4-11 viability, CellTiter-Glo, 72 h; series mostly up to 45 µM. An outline of the steps:
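SYK inhibitor-resistant MV4-11 AML cells, 500 per well, added to predispensed compounds and incubated 72 hr at 37 C, 5% CO2. Viability measured by CellTiter-Glo luminescence after 10 min at room temperature.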

A short description of assay [5]: Quantitative highthroughput screen to assess conditional lethalithy of NOMO1 cells grown in RPMI1640 with untreated serum (RPMI+s) (AID 1963876).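 Also: 100% = DMSO wells and 0% = empty wells without cells; nearly all actives have a fitted effect of over 35% in size.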 Particulars: NOMO1 AML cells in RPMI+serum, CellTiter-Glo viability, 48 h; series mostly up to 45.8 µM. The gist of the method:
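Each medium arm—HPLM with 10% dialyzed FBS, or RPMI1640 with 5 mM glucose and 10% untreated or dialyzed FBS—was screened against an 11-point, 3-fold compound titration for 48 h at 37 °C, with CellTiter-Glo luminescence as endpoint.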
(In ATP-based viability assays light output follows the ATP content of the culture.)

In the case of `COc1ccc(CN2CCNCC2)c(OC)c1OC`, the Potency entry in assay [1] and in assay [3] was “inactive” each time. Besides, the activity (max response) in assay [2] was 10.4%.

On to `C/C(=C\c1csc(C)n1)[C@@H]1C[C@@H]2O[C@]2(C)CCC[C@H](C)[C@H](O)[C@@H](C)C(=O)C(C)(C)[C@@H](O)CC(=O)O1`, for which the Potency is 0.0047 µM (active) in assay [1] and 0.0282 µM (active) in assay [3].

As for `CO[C@H]1CCC(O[C@H]2C[C@H]([C@]3(C)CC[C@]4(C[C@H](O)[C@@H](C)[C@@H]([C@@H](C)/C=C(\C)C(=O)[C@H](C)C[C@H](C)C(=O)O)O4)O3)O[C@]3(O[C@@H]([C@H]4O[C@@](O)(CO)[C@H](C)C[C@@H]4C)C[C@@H]3C)[C@@H]2C)O[C@@H]1C` (stereo partly specified), the Potency was 0.166 µM (active) in assay [1] and 1.12 µM (active) in assay [3].

Consider `CCOC(=O)c1ncn2c1CN(C)C(=O)c1c(I)cccc1-2`, for which the Potency entry in assay [1] and in assay [3] was “inactive” each time. Further, the activity (max response) in assay [2] is -2.47%.

Regarding `C#CC(O)(C=CCl)CC` (stereo unspecified), the Potency result in assay [1] and in assay [3] was “inactive” in each case. Also, the activity (max response) in assay [2] was 7.7%.

Regarding `CS(=O)(=O)c1ccc(C(=O)C2C(=O)CCCC2=O)c([N+](=O)[O-])c1`, the Potency in assay [1] is 6.24 µM (active). Moreover, the activity (max response) in assay [2] was -0.0273%. Moreover, the Potency entry in assay [3] is “inactive”.

`CCCCCCCCCC(CC)c1ccc(S(=O)(=O)O)cc1` (stereo unspecified): the Potency is 7.7 µM (active) in assay [1], 31.6 µM (active) in assay [2] and 25.1 µM (active) in assay [3].

Regarding `COC(=O)C(Cl)C(=O)OC`, the Potency entry in assay [1] and in assay [3] was “inactive” throughout. In addition, in assay [2], the activity (max response) is -3.15%.

Consider `C[C@]12CC[C@H]3[C@@H](CCC4=CC(=O)CC[C@@H]43)[C@@H]1CC[C@@H]2O`, for which the Potency result in assay [1] and in assay [3] was “inactive” in each case. Further, the activity (max response) in assay [2] was 5.27%.

For `CC(=O)OC[C@H]1O[C@@H]([S-])[C@H](OC(C)=O)[C@@H](OC(C)=O)[C@@H]1OC(C)=O.CC[PH+](CC)CC.[Au]`, the Potency in assay [1] is 0.209 µM (active); in assay [2] it was 0.708 µM (active); in assay [3], 0.631 µM (active).

With `CCC(=O)OC1(c2ccccc2)CCN(C)CC1`, the Potency result in assay [1] and in assay [3] was “inactive” throughout. Moreover, the activity (max response) in assay [2] was -11.5%.

As for `COc1cccc2c1C(=O)c1c(O)c3c(c(O)c1C2=O)C[C@@](O)(C(=O)CO)CC3OC1CC(N2CCOC(OC)C2)C(O)C(C)O1` (stereo partly specified), the Potency in assay [1] is 0.0027 µM (active); in assay [2], 0.1 µM (active); in assay [3], 0.0501 µM (active).

Consider `O=C1c2ccccc2C(=O)C1C(=O)C(c1ccccc1)c1ccccc1`, for which, in assay [1], the Potency result is “inactive”. Also, in assay [3], the Potency was 23.1 µM (active).

Take `CO[C@]12CC[C@@]3(C[C@@H]1[C@](C)(O)C(C)(C)C)[C@@H]1Cc4ccc(O)c5c4[C@@]3(CCN1CC1CC1)[C@H]2O5`: the Potency is 21.5 µM (active) in assay [1], 6.31 µM (active) in assay [2] and 3.98 µM (active) in assay [3].

Turning to `O=C(O)CNC(=O)C1C(=O)N(C2CCCCC2)C(=O)N(C2CCCCC2)C1=O`, the Potency result in assay [1] and in assay [3] was “inactive” each time. Further, the activity (max response) in assay [2] is -10.4%.

For `CC(C)=CC1C(C(=O)OCc2cccc(Oc3ccccc3)c2)C1(C)C` (stereo unspecified), the Potency result in assay [1] and in assay [3] was “inactive” throughout. Also, the activity (max response) in assay [2] is 3.55%.

As to `CC(CC(C(N)=O)(c1ccccc1)c1ccccc1)N(C)C` (stereo unspecified), the Potency result in assay [1] and in assay [3] was “inactive” throughout. The activity (max response) in assay [2] is 5.97%.

In the case of `CCOP(=S)(OCC)O/N=C(\C#N)c1ccccc1`, the Potency result in assay [1] and in assay [3] was “inactive” each time. Also, the activity (max response) in assay [2] is 0.816%.

For `NC(=O)CS(=O)C(c1ccccc1)c1ccccc1` (stereo unspecified), the Potency result in assay [1] and in assay [3] was “inactive” throughout. Moreover, the activity (max response) in assay [2] was 12.6%.

`COP(=S)(OC)Oc1ccc(S(N)(=O)=O)cc1`: the Potency entry in assay [1] and in assay [3] was “inactive” throughout.

Regarding `CC(C(=O)c1ccccc1)N(C)C` (stereo unspecified), the Potency entry in assay [1] and in assay [3] was “inactive” throughout.

For the molecule `O=C(O)COc1nc(Cl)c(Cl)cc1Cl`, the Potency entry in assay [1] and in assay [3] was “inactive” each time. Moreover, the activity (max response) in assay [2] is 12.3%.

For the molecule `CN1CCC(N(Cc2ccccc2)c2ccccc2)CC1`, the Potency entry in assay [1] and in assay [3] was “inactive” in each case.

As for `CCN(CC)C(=O)[C@@H]1C=C2c3cccc4[nH]cc(c34)C[C@H]2N(C)C1`, the Potency in assay [1] is 28.4 µM (active). The Potency result in assay [3] is “inactive”.

As to `CC(C)(N)Cc1ccccc1Cl`, the Potency result in assay [1] and in assay [3] was “inactive” throughout. Besides, the activity (max response) in assay [2] was 5.36%.

In the case of `CC(Cc1ccccc1)NCc1ccccc1Cl` (stereo unspecified), the Potency entry in assay [1] and in assay [3] was “inactive” each time. In assay [2], the activity (max response) was -8.69%.

As for `C[C@]12CCC(=O)C=C1CC[C@@H]1[C@@H]2CC[C@]2(C)C(=O)CC[C@@H]12`, the Potency result in assay [1] and in assay [3] was “inactive” each time. Besides, the activity (max response) in assay [2] is -7.18%.

Turning to `O=c1[nH]c2cc(Cl)ccc2n1C1CCNCC1`, the Potency entry in assay [1] and in assay [3] was “inactive” throughout.

Regarding `Cc1nc2ccccc2c(=O)n1-c1ccccc1Cl`, the Potency entry in assay [1] and in assay [3] was “inactive” in each case. The activity (max response) in assay [2] was -17.2%.

Consider `COc1cc(C[C@@H](C)N)c(OC)cc1Br`, for which the Potency result in assay [1] and in assay [3] was “inactive” each time. In addition, the activity (max response) in assay [2] was -7.05%.

For the molecule `ClCCN1CCCC1`, the Potency result in assay [1] and in assay [3] was “inactive” in each case. Also, the activity (max response) in assay [2] was 12.8%.

For the molecule `C=CCN1C[C@H](C)N([C@H](c2ccc(C(=O)N(CC)CC)cc2)c2cccc(OC)c2)C[C@H]1C`, the Potency result in assay [1] and in assay [3] was “inactive” each time. In assay [2], the activity (max response) is -5.15%.

With `CC(C)(C)OC(=O)c1ncn2c1[C@@H]1CCCN1C(=O)c1c(Br)cccc1-2`, the Potency result in assay [1] and in assay [3] was “inactive” throughout. In addition, in assay [2], the activity (max response) is 2.94%.

Regarding `C=CCC1([C@H](C)CCC)C(=O)NC(=O)NC1=O`, the Potency result in assay [1] and in assay [3] was “inactive” each time. Also, the activity (max response) in assay [2] was -3.9%.

As for `O=C(O)c1cc(Oc2ccc(C(F)(F)F)cc2Cl)ccc1[N+](=O)[O-]`, the Potency entry in assay [1] and in assay [3] was “inactive” each time.

Turning to `CC(C)(O)C(Cl)(Cl)Cl`, the Potency entry in assay [1] and in assay [3] was “inactive” throughout.

`CCc1ccc(C2CCNCC2)cc1`: the Potency entry in assay [1] and in assay [3] was “inactive” throughout. The activity (max response) in assay [2] was -14%.

On to `N#Cc1nn(-c2c(Cl)cc(C(F)(F)F)cc2Cl)c(N)c1S(=O)C(F)(F)F` (stereo unspecified), for which the Potency is 10.6 µM (active) in assay [4], 5.8 µM (active) in assay [2] and 2.59 µM (active) in assay [3].

For `Nc1ccc(Cl)cc1`, the Potency result in assay [4] and in assay [3] was “inactive” each time.

With `CC(=O)Nc1cc([As](=O)(O)O)ccc1O`, the Potency result in assay [4] and in assay [3] was “inactive” each time. In assay [2], the activity (max response) is 8.13%.

As to `O=C(N/N=C/c1ccc([N+](=O)[O-])o1)c1cc([N+](=O)[O-])cc([N+](=O)[O-])c1O`, the Potency result in assay [4] and in assay [3] was “inactive” throughout. Further, the activity (max response) in assay [2] is -8.68%.

For `CCCOC(=O)c1cncn1C(C)c1ccccc1` (stereo unspecified), the Potency result in assay [4] and in assay [3] was “inactive” each time. Also, the activity (max response) in assay [2] was 12%.

As for `O=[N+]([O-])c1c2ccccc2cc2ccccc12`, in assay [4], the Potency was 24.1 µM (active). For the same molecule, the activity (max response) in assay [2] is 8.46%. Further, the Potency entry in assay [3] was “inactive”.

Regarding `CC[N+]1(C)CCCC(OC(=O)C(O)(c2ccccc2)c2ccccc2)C1` (stereo unspecified), the Potency result in assay [4] and in assay [3] was “inactive” each time. Besides, the activity (max response) in assay [2] was 0.735%.

`C[C@]12CC[C@H]3[C@@H](CCC4=CC(=O)CC[C@@]43C)[C@@H]1CC[C@@H]2C(=O)O`: the Potency result in assay [4] and in assay [3] was “inactive” throughout.

Turning to `C=CC(=O)NCNC(=O)C=C`, the Potency result in assay [4] and in assay [3] was “inactive” throughout. Further, the activity (max response) in assay [2] was -0.888%.

For the molecule `COc1cc(CCN)cc(OC)c1OC`, the Potency entry in assay [4] and in assay [3] was “inactive” throughout.

`c1ccc2c(c1)OCC(C1=NCCN1)O2` (stereo unspecified): the Potency entry in assay [4] is “inactive”. Further, the Potency in assay [3] was 13 µM (active).

As to `CCCCCCC(=O)CCCCCC/C=C/C[C@@H](O)[C@H](O)[C@@](N)(CO)C(=O)O`, the Potency entry in assay [4] and in assay [3] was “inactive” each time. The activity (max response) in assay [2] was -4.81%.

`COc1cc2cc(c1Cl)N(C)C(=O)C[C@H](OC(=O)C(C)C)[C@]1(C)O[C@H]1[C@H](C)[C@@H]1C[C@@](O)(NC(=O)O1)[C@H](OC)C=CC=C(C)C2`: the Potency entry in assay [5] was “inactive”.

For `C[C@]12Cc3nonc3C[C@@H]1CC[C@@H]1[C@@H]2CC[C@@]2(C)[C@H]1CC[C@]2(C)O`, the values for the Potency in assay [4] and in assay [3] were 16.8 µM (active) and 23.1 µM (active), respectively.

Values taken from PubChem BioAssay (NCATS).
